About 83,000 compounds went through this panel and 20% of them were active in at least one assay; those are over-represented in the sample as a whole.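 Results are percent growth after 48 hours of single-concentration exposure. 100 means growth as in untreated cells, lower positive values show inhibition; negative values down to -100 show cell death.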 Calls of active or inactive are those of the source. Rule for the calls: active = growth percent below 10; inactive = the rest.
tested on: HL-60(TB) leukemia; assay: NCI-60 one-dose screen, 48 h (100 = growth as untreated, 0 = no growth, -100 = all killed); conditions: 10 µM unless noted

Row | Structure (SMILES) | growth
1 | Clc1ccc(-c2ccc(OCCCN3CCN(c4ccncc4)CC3)cc2)cc1 | -13.9% (active)
2 | CC1=C(C#N)C2=NNCC(c3ccccc3)=NN2C(c2ccccc2)=C1 | 138% (inactive)
3 | Cn1cc(-c2cc3nc(-c4cn(C)c5ncc(Br)cc45)cc(N)n3n2)c2ccccc21 | -60.3% (active)
4 | Nc1nc(-c2ccccc2)c(N=Nc2ccc(Cl)cc2Cl)s1 | -31.7% (active)
